According to the antibiotic and cytotoxicity screens of Wong et al. (2023):
The campaign covered roughly 39,000 compounds. About 3,300 (8.5%) were called active. This excerpt belongs to a sample that is enriched for actives.

Each compound was assayed on HepG2 (assay: cytotoxicity call (relative viability < 0.9)). Details: 10 µM.

Compound	cytotoxicity call
C[C@@H]1CN([C@@H](C)CO)C(=O)c2ccccc2-c2ccccc2CO[C@@H]1CN(C)C(=O)Nc1ccccc1C(F)(F)F	active
C[C@@H]1CN([C@H](C)CO)C(=O)c2cc(NC(=O)c3ccncc3)ccc2O[C@@H](C)CCCCO[C@H]1CN(C)S(=O)(=O)c1cn(C)cn1	inactive
CC(=O)N1CCCC(=O)CC1	inactive
C[C@@H]1CCCCO[C@@H](CN(C)S(=O)(=O)c2ccc(Cl)cc2)[C@@H](C)CN([C@H](C)CO)C(=O)c2cc(NC(=O)Nc3ccc(F)cc3)ccc2O1	inactive
C[C@@H]1CN([C@@H](C)CO)C(=O)c2cccc(NC(=O)Nc3cccc4ccccc34)c2O[C@H]1CN(C)C(=O)Nc1ccccc1	active
C[C@H](CO)N1C[C@H](C)[C@@H](CN(C)S(=O)(=O)c2cn(C)cn2)Oc2c(NS(=O)(=O)c3cccs3)cccc2C1=O	active
COc1ccc(S(=O)(=O)Nc2ccc3c(c2)C(=O)N([C@H](C)CO)C[C@H](C)[C@@H](CN(C)S(=O)(=O)c2cccs2)O3)cc1	inactive
Clc1ccc(C2=Nc3cccc4cccc(c34)N2)cc1	inactive
COCCOC(=O)N1C(=O)[C@@]2(c3cc(C#CCCO)ccc31)[C@H](C(=O)NC[C@H](O)c1ccccc1)[C@H]1C(=O)O[C@H](c3ccccc3)[C@H](c3ccccc3)N1[C@@H]2c1ccccc1OCCO	inactive
C=CCC[C@H](Cc1ccc(F)cc1)C(=O)OC[C@@H](NC(=O)[C@H](CC=C)CC(=O)N(CCO)Cc1ccccc1)c1ccccc1	inactive
C[C@@H]1CCCCO[C@H](CN(C)S(=O)(=O)c2ccc(Cl)cc2)[C@@H](C)CN([C@@H](C)CO)C(=O)c2cc(NC(=O)Nc3ccc4c(c3)OCO4)ccc2O1	inactive
C[C@H](CO)N1C[C@H](C)[C@@H](CN(C)Cc2ccc(Cl)c(Cl)c2)Oc2ccc(NC(=O)NC3CCCCC3)cc2CC1=O	inactive
C[C@@H]1CN([C@H](C)CO)C(=O)Cc2cc(NC(=O)Nc3cccc4ccccc34)ccc2O[C@@H]1CN(C)Cc1ccc(Cl)c(Cl)c1	active
COc1ccc(NC(=O)Nc2cccc3c2O[C@@H](CN(C)Cc2ccc(-c4ccccc4)cc2)[C@@H](C)CN([C@@H](C)CO)C3=O)cc1	inactive
C[C@@H]1CCCCO[C@H](CN(C)C(=O)Nc2ccc(F)cc2)[C@@H](C)CN([C@@H](C)CO)C(=O)c2cc(NS(=O)(=O)c3ccc(F)cc3)ccc2O1	active
C[C@@H]1CN([C@@H](C)CO)C(=O)c2cc(C#CCc3ccccc3)cnc2O[C@@H]1CN(C)C(=O)C1CCOCC1	inactive
C[C@H]1CN([C@@H](C)CO)C(=O)Cc2cc(NC(=O)CCC(F)(F)F)ccc2O[C@@H]1CN(C)Cc1ccc(-c2ccccc2)cc1	active
CC[C@@](N)(C(=O)O)c1ccccc1	inactive
C[C@@H]1CN([C@H](C)CO)C(=O)c2cc(NC(=O)Nc3ccccc3)ccc2O[C@@H](C)CCCCO[C@H]1CN(C)C(=O)Cc1ccccc1	inactive
O=C(O)c1ccnc(C(=O)O)c1	inactive
CC(C)c1cccc(C(C)C)c1NC(=O)Cc1cccs1	inactive
Cc1noc(C)c1NC(=O)Nc1ccc2c(c1)CC(=O)N([C@@H](C)CO)C[C@H](C)[C@@H](CN(C)C(=O)NC(C)C)O2	inactive

Compound	cytotoxicity call
Cc1cc(C(=O)Nc2cccc3c2O[C@@H](CN(C)Cc2ccc(Oc4ccccc4)cc2)[C@H](C)CN([C@@H](C)CO)C3=O)n(C)n1	inactive
C[C@@H]1CCCCO[C@@H](CN(C)C(=O)Nc2ccc(F)cc2)[C@H](C)CN([C@H](C)CO)C(=O)c2cc(NC(=O)NC3CCCCC3)ccc2O1	inactive
O=C(C[C@@H]1CC[C@@H]2[C@H](COC[C@H](O)CN2S(=O)(=O)c2cccc(Cl)c2)O1)NCc1ccc2c(c1)OCO2	inactive
CC(=O)n1nc(-c2cccnc2)nc1N	inactive
C[C@H]1CN([C@@H](C)CO)C(=O)c2cc(NC(=O)CCCCCC(=O)Nc3ccccc3N)ccc2O[C@H]1CN(C)C(=O)Nc1ccc(C(F)(F)F)cc1	active
Cc1ccc(S(=O)(=O)N(C)C[C@@H]2Oc3ncc(C#Cc4ccccc4)cc3C(=O)N([C@H](C)CO)C[C@@H]2C)cc1	inactive
CCC(=O)N1CCN(c2ccc(-n3c(=O)ccc4cnc5ccc(-c6cnc7ccccc7c6)cc5c43)cc2C(F)(F)F)CC1	active
C[C@@H]1CN([C@H](C)CO)C(=O)c2cccc(NC(=O)Nc3ccccc3)c2O[C@H]1CN(C)Cc1ccc(Cl)c(Cl)c1	inactive
CCC1(O)C(=O)OCc2c1cc1n(c2=O)Cc2cc3c(CN(C)C)c(O)ccc3nc2-1.Cl (stereo not drawn)	active
C[C@H]1CN([C@@H](C)CO)C(=O)c2cc(NC(=O)Nc3ccc(C(F)(F)F)cc3)ccc2O[C@H]1CN(C)Cc1ccncc1	inactive
O=C(Nc1nccs1)[C@@H]1[C@@H](CO)[C@@H]2Cn3c(cccc3=O)[C@H]1N2C(=O)C1CC1	inactive
C[C@@H]1CN([C@@H](C)CO)C(=O)c2cccc(NC(=O)Nc3ccc(F)cc3)c2O[C@H]1CN(C)Cc1ccc(Oc2ccccc2)cc1	inactive
C[C@@H]1CN([C@H](C)CO)C(=O)c2cccc(NC(=O)Nc3ccc(C(F)(F)F)cc3)c2O[C@@H]1CN(C)C(=O)Nc1ccc2c(c1)OCO2	inactive
C=CCC[C@H](Cc1ccc(F)cc1)C(=O)OC[C@@H](Cc1c[nH]c2ccccc12)NC(=O)[C@@H](CC=C)CC(=O)N(CCO)Cc1ccccc1	active
COc1ccc(S(=O)(=O)N[C@@H]2CC[C@@H](CC(=O)N3CCN(c4ccccc4)CC3)O[C@@H]2CO)cc1	inactive
Cc1[nH]c2ccccc2c1C(=O)CSc1ccc(Cl)cc1	inactive
C[C@@H]1CN([C@@H](C)CO)C(=O)c2cc(NC(=O)Nc3ccccc3)ccc2O[C@@H](C)CCCCO[C@H]1CN(C)C(=O)CCC(F)(F)F	inactive
Cc1ccc(-c2ccc3c(c2)O[C@@H](CN(C)C(=O)CN(C)C)[C@H](C)CN([C@@H](C)CO)S3(=O)=O)cc1	inactive
CCCN(C)C[C@H]1OCCCC[C@@H](C)Oc2ccc(NC(=O)c3ccccc3)cc2C(=O)N([C@H](C)CO)C[C@H]1C	inactive
C[C@@H]1CN([C@H](C)CO)C(=O)c2cccc(NC(=O)Nc3cccc4ccccc34)c2O[C@@H]1CN(C)S(=O)(=O)c1ccc(Cl)cc1	inactive
C[C@@H]1CN([C@@H](C)CO)C(=O)c2cc(NC(=O)Nc3ccc(C(F)(F)F)cc3)ccc2O[C@@H](C)CCCCO[C@H]1CN(C)C(=O)c1ccccc1	inactive
C[C@H]1CCCCO[C@H](CN(C)C(=O)Nc2ccc(C(F)(F)F)cc2)[C@@H](C)CN([C@@H](C)CO)C(=O)c2cc(N(C)C)ccc2O1	inactive

Compound	cytotoxicity call
C[C@H]1CN([C@@H](C)CO)C(=O)c2cccc(NS(=O)(=O)c3ccc(F)cc3)c2O[C@@H]1CN(C)S(=O)(=O)c1cccs1	inactive
C[C@@H]1CCCCO[C@H](CN(C)Cc2ccc3c(c2)OCO3)[C@H](C)CN([C@@H](C)CO)C(=O)c2cc(NS(=O)(=O)c3ccccc3)ccc2O1	active
CCCNC(=O)N1C[C@]2(CCN(CC2)S(=O)(=O)c2cccc(c2)OC)c2c(n(c3cc(ccc23)OC)C)[C@H]1CO	inactive
CCc1ccc(/C=C2\SC(=O)N(CCCCCCNC(=O)c3ccc(Nc4ccc([N+](=O)[O-])c5nonc45)cc3)C2=O)cc1	inactive
C[C@@H]1CCCCO[C@@H](CN(C)C(=O)C2CCCCC2)[C@H](C)CN([C@H](C)CO)C(=O)c2cc(NC(=O)c3ccncc3)ccc2O1	inactive
C[C@@H]1CN([C@@H](C)CO)S(=O)(=O)c2ccc(C#Cc3ccncc3)cc2O[C@@H]1CN(C)C(=O)Nc1ccc2c(c1)OCO2	active
O=C1[C@@H]2[C@H](C(=O)N1c1ccccc1)C13COC[C@H](c4ccccc4)N1C(=O)C2(C(=O)NCCc1c[nH]c2ccccc12)O3 (stereo partly drawn)	inactive
NC[C@@](O)(CS(=O)(=O)O)c1ccc(Cl)cc1	inactive
O=C(C[C@@H]1C[C@@H]2c3cc(NS(=O)(=O)c4ccc(F)cc4)ccc3O[C@@H]2[C@H](CO)O1)N1CCCCC1	inactive
C=CCC[C@@H](Cc1ccc(F)cc1)C(=O)OC[C@@H](Cc1c[nH]c2ccccc12)NC(=O)[C@H](CC=C)CC(=O)N[C@@H](CO)Cc1ccccc1	inactive
C[C@H]1CCCCO[C@@H](CN(C)C(=O)Nc2cccc3ccccc23)[C@@H](C)CN([C@@H](C)CO)C(=O)c2cc(NC(=O)c3ccncc3)ccc2O1	inactive
CN1C2CCC1CC(OC(c1ccccc1)c1ccccc1)C2.CS(=O)(=O)O (stereo not drawn)	active
C[C@H]1CCCCO[C@@H](CN(C)C(=O)Nc2cccc3ccccc23)[C@@H](C)CN([C@@H](C)CO)C(=O)c2cc(NS(=O)(=O)c3ccc(Cl)cc3)ccc2O1	inactive
C[C@@H](N)C(=O)OC(C)(C)Cc1ccc(Cl)cc1	inactive
CC(C)NC(=O)Nc1ccc2c(c1)C(=O)N([C@@H](C)CO)C[C@@H](C)[C@H](CN(C)Cc1ccc(-c3ccccc3)cc1)O2	inactive
C[C@@H]1CN([C@@H](C)CO)C(=O)Cc2cc(NC(=O)Nc3ccc(F)cc3)ccc2O[C@@H]1CN(C)S(=O)(=O)c1cn(C)cn1	inactive
C[C@@H]1CCCCO[C@H](CN(C)Cc2ccc(Cl)c(Cl)c2)[C@H](C)CN([C@@H](C)CO)C(=O)c2cc(NC(=O)Nc3ccccc3)ccc2O1	active
CC(C)CC#Cc1ccc2c(c1)O[C@H](CN(C)C(=O)Cc1ccncc1)[C@H](C)CN([C@H](C)CO)S2(=O)=O	inactive
Cc1cc(-c2cc[nH]n2)c(C)s1	inactive
C[C@H]1CN([C@@H](C)CO)C(=O)c2cc(NC(=O)CCC(F)(F)F)ccc2O[C@H]1CN(C)Cc1ccc(-c2ccccc2)cc1	inactive
